The results in this text go back to ChEMBL document CHEMBL4649991.

The target in test [1] is Bromodomain-containing protein 4 (Homo sapiens) (UniProt O60885). The note with it: Compound concentration 10.0 uM, Protein concentration 2.0 uM.
Test [2] deals with T1, Transcription intermediary factor 1-alpha (Homo sapiens) (UniProt O15164).
T1 sequence (whole entry): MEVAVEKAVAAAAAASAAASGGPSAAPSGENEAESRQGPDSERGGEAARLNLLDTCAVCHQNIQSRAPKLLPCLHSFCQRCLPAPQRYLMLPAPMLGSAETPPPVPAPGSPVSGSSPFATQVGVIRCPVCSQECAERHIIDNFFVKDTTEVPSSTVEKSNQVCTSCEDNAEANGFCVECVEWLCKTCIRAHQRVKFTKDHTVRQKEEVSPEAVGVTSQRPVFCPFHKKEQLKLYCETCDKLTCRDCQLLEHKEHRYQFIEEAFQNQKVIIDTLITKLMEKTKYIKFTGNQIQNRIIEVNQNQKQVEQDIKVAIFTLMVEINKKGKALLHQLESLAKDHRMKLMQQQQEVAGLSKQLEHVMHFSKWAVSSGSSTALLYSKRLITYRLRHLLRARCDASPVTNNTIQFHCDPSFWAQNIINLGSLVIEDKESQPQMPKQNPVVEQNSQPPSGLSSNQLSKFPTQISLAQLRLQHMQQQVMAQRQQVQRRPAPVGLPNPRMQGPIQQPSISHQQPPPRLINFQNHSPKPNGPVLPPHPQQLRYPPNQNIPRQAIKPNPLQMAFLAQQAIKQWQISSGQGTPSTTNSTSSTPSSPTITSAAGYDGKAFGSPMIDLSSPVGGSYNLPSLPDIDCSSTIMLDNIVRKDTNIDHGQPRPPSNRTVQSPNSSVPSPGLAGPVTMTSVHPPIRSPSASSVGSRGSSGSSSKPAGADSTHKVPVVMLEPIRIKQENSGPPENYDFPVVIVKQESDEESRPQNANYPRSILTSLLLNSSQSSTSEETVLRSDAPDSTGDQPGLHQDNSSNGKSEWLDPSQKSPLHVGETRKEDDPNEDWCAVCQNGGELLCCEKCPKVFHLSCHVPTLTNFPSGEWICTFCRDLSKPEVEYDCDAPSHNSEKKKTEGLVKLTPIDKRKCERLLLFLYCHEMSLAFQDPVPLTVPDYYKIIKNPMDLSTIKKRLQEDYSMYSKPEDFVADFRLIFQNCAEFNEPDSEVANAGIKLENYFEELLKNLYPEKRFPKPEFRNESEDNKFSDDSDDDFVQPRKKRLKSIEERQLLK
Conditions: Compound concentration 10.0 uM, Protein concentration 2.0 uM.

Several values for one entry are separate records, joined by “and”; a condition that tells them apart may be missing. Equal entries are not always repeated.

For `Cc1cc(=O)n(C)c2cc(N3C(=O)CC[C@@H](NS(=O)(=O)CC(C)C)[C@@H]3c3ccc(Cl)cc3)ccc12`, the ΔTm was -0.29 °C and 0.14 °C in test [1]; 0.23 °C in test [2].
